Experimental data as given in PubChem BioAssay (Tox21).
A number with no mark means an inactive call. A call without a number means that no potency is given here. Activity calls are given as the source filed them. The call rests on the fitted dose curve; in most records, active means well fitted activation curve with a large enough effect in the repeat runs; inconclusive means weak or mixed curves; inactive means flat fitted curve, though single readings scatter.

Test: A CellTox Green Cytotoxicity Assay to monitor cytotoxicity in HEK293 cells - 0 hour (AID 1224869); further: nearly all actives have a fitted effect of over 50% in size
Details: CellTox Green fluorescence; series mostly up to 76.8 µM
Description: National Center for Advancing Translational Sciences [NCATS]
NIH Chemical Genomics Center [NCGC]
U.S. Environmental Protection Agency [EPA]
National Institutes of Environmental Health Sciences [NIEHS]
National Toxicology Program [NTP]
Cell-based models are critical for drug discovery. Determining the natural cytotoxic effects resulting from test compounds is an essential research activity. A CellTox Green Cytotoxicity Assay to monitor cytotoxicity in real time of continues cell culture during 40 hours of the compound treatment was used to screen Tox21 10K library compounds in Hek293 cells. CellTox Green Cytotoxicity Assay is a nonlytic, homogeneous, biofluorescent method to measure cytotoxicity in cell culture after experimental manipulation. The assay system uses a proprietary asymmetric cyanine dye that is excluded from viable cells but preferentially stains the dead cell's DNA. […] Viable cells produce no appreciable increases in fluorescence. Therefore, the fluorescence signal produced by the binding interaction with dead cell DNA is proportional to cytotoxicity.
The mixture of Hek293 cell suspension and reagents were dispensed at 600cells/6 ul/well in 1536-well tissue culture treated black solid bottom plates using a Multidrop dispenser. After the assay plates were incubated at a 37 C/5% CO2 incubator for 5 hours, 23 nL of compounds dissolved in DMSO, positive and negative controls was transferred to the assay plate by a pintool work station. The plates were incubated at 37 C for 40 hours. The fluorescence intensity were measured at 0h, 8h, 16h, 24h, 32h and 40h time points using ViewLux plate reader during compound treatment.

SMILES	Potency	cytotoxicity
CCc1nccnc1C	inactive	–
COc1cc2c(Nc3ccc(Br)cc3F)ncnc2cc1OCC1CCN(C)CC1	inactive	–
O=S(=O)(O)SSS(=O)(=O)O	inactive	–
O=C(COCCOCCOCC(=O)Nc1c(I)cc(I)c(C(=O)O)c1I)Nc1c(I)cc(I)c(C(=O)O)c1I	inactive	–
CC(C)CCCCCCOC(=O)C1CCCCC1C(=O)OCCCCCCC(C)C (stereo not given)	inactive	–
OC(CCN1CCCCC1)(c1ccccc1)c1ccccc1	inactive	–
CCOC(=O)CCc1ccccc1	inactive	–
Nc1cc(Cl)cc(S(=O)(=O)O)c1O	inactive	–
CC1=CC[C@H](CC=O)C1(C)C	inactive	–
Cc1nc2ccccc2c(=O)o1	inactive	–
O=c1[nH]c(=O)c2ccccc2o1	inactive	–
Cn1c(=O)c2c(ncn2CC2OCCO2)n(C)c1=O	inactive	–
CCCCOC(=O)C(=O)OCCCC	inactive	–
O=C(O)c1ccccc1C(=O)Nc1ccc(S(=O)(=O)Nc2nccs2)cc1	inactive	–
O=C1NC2NC(=O)NC2N1 (stereo not given)	inactive	–
c1ccccc1	inactive	–
C=CCOC(=O)c1ccc(C(=O)OCC=C)c(C(=O)OCC=C)c1	inactive	–
CN[C@@H]1[C@H](O)[C@H](NC)[C@H]2O[C@@]3(O)C(=O)C[C@@H](C)O[C@H]3O[C@@H]2[C@H]1O	inactive	–
CCC1Nc2cc(Cl)c(S(N)(=O)=O)cc2S(=O)(=O)N1 (stereo not given)	inactive	–
CO[Si](CCCS)(OC)OC	inactive	–

SMILES	Potency	cytotoxicity
CC(C)c1ccccc1O	inactive	–
CC(C)COC(=O)CC(C(=O)OCC(C)C)S(=O)(=O)O (stereo not given)	inactive	–
CC(C)CCC(=O)CCC(C)C	inactive	–
CNC(=O)C(c1ccccc1)c1ccccc1	inactive	–
CC(=O)OC(C(=O)c1ccccc1)c1ccccc1 (stereo not given)	inactive	–
CCC1COC(=O)O1 (stereo not given)	inactive	–
O=C(O)C(=O)Nc1cccc(-c2nn[nH]n2)c1	inactive	–
CC(CC(=O)O)CC(C)(C)C (stereo not given)	inactive	–
CCCCCCCCCCCCCCCCI	–	0.206% [at 15.8 µM]
CCN1CN(CC)CN(CC)C1	inactive	–
CCCCCCCC/C=C\CCCCCCCC(=O)OC[C@@H](O)[C@H]1OC[C@H](O)[C@H]1O	inactive	–
Cc1nc([N+](=O)[O-])cn1-c1ccc([N+](=O)[O-])cc1	inactive	–
CC(C)(C)c1ccc(C=O)cc1	inactive	–
C1=C\CC/C=C\CC/1	inactive	–
COc1ccc(NS(=O)(=O)c2ccc(N)cc2)nn1	inactive	–
CC(=O)OC[C@H]1O[C@@H](OC(C)=O)[C@H](OC(C)=O)[C@@H]1OC(C)=O	inactive	–
CCOC(=O)OCC/C(SC(=O)OCC)=C(\C)N(C=O)Cc1cnc(C)nc1N	inactive	–
CCCCCCCCCOCC1CO1 (stereo not given)	inactive	–
O=C(O)Cc1cccc(-c2cc(CCCCCCc3ccc(O[C@H]4O[C@H](CO)[C@@H](O)[C@H](O)[C@@H]4O)c(-c4cccc(CC(=O)O)c4)c3)ccc2O[C@H]2O[C@H](CO)[C@@H](O)[C@H](O)[C@@H]2O)c1	–	3% [at 0.29 µM]
COc1cc2c3cc1Oc1cc(ccc1O)C[C@@H]1c4c(cc(OC)c(O)c4Oc4ccc(cc4)C[C@@H]3N(C)CC2)CC[N+]1(C)C	inactive	–
